In PubChem BioAssay AID1159580 (chemical genetic matrix, 2015):
Hit rate of the full screen: of about 5,500 compounds, about 2,000 (36%) were called active. Roughly 18% stayed inconclusive and do not appear here. No stated cut-off is given here; in the data, active means normalized growth mostly below about 0.91 (no sharp cut-off); inconclusive means no clear call, values can overlap the other calls; inactive means mostly above about 0.92. This is one part of the list.

Test: chemical genetic growth profiling, strain panel (AID 1159580);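 further: tested at 20 µM; growth read once vehicle control cultures reached saturation at 30 °C; 1 = growth at the plate median or of vehicle wells; lower values mean less growth of the strain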
Conditions: growth OD

Measured: normalized growth

CCOC(=O)[C@H](CCc1ccccc1)N[C@@H](C)C(=O)N1Cc2ccccc2C[C@H]1C(=O)O
inactive: S. cerevisiae deletion strains, locus YJR043C, strain POL32, active compounds read low 1.02 | S. cerevisiae deletion strains, locus YJR066W, strain TOR1, active compounds read low 0.98 | S. cerevisiae deletion strains, locus YKL009W, strain mrt4, active compounds read low 0.994 | S. cerevisiae deletion strains, locus YKL068W, active compounds read low 1 | S. cerevisiae deletion strains, locus YKL085W, strain MDH1 (second series), active compounds read low 1.01 | S. cerevisiae deletion strains, locus YKL085W, strain MDH1, active compounds read low 1.01 | S. cerevisiae deletion strains, locus YKL160W, strain elf1, active compounds read low 0.975 | S. cerevisiae deletion strains, locus YKL190W, strain CNB1, active compounds read low 1.01 | S. cerevisiae deletion strains, locus YKR001C, strain vps1, active compounds read low 0.986 | S. cerevisiae deletion strains, locus YKR026C, strain gcn3, active compounds read low 0.994 | S. cerevisiae deletion strains, locus YKR091W, strain srl3, active compounds read low 1 | S. cerevisiae deletion strains, locus YLL001W, strain dnm1, active compounds read low 0.998 | S. cerevisiae deletion strains, locus YLL026W, active compounds read low 1.01 | S. cerevisiae deletion strains, locus YLL041C, strain sdh2, active compounds read low 0.998 | S. cerevisiae deletion strains, locus YLR027C, strain aat2, active compounds read low 0.994 | S. cerevisiae deletion strains, locus YLR039C, strain RIC1, active compounds read low 1.05 | S. cerevisiae deletion strains, locus YLR058C, strain SHM2, active compounds read low 1.01 | S. cerevisiae deletion strains, locus YLR102C, strain apc9, active compounds read low 1.01 | S. cerevisiae deletion strains, locus YLR113W, strain HOG1, active compounds read low 0.963 | S. cerevisiae deletion strains, locus YLR221C, strain rsa3, active compounds read low 1.02 | S. cerevisiae deletion strains, locus YLR258W, strain gsy2, active compounds read low 0.999 | S. cerevisiae deletion strains, locus YLR262C, strain YPT6 (second series), active compounds read low 0.995 | S. cerevisiae deletion strains, locus YLR262C, strain YPT6, active compounds read low 1.07 | S. cerevisiae deletion strains, locus YLR268W, strain sec22, active compounds read low 1 | S. cerevisiae deletion strains, locus YLR320W, strain mms22, active compounds read low 0.996 | S. cerevisiae deletion strains, locus YLR330W, strain CHS5, active compounds read low 1 | S. cerevisiae deletion strains, locus YLR342W, strain FKS1 (second series), active compounds read low 1.02 | S. cerevisiae deletion strains, locus YLR342W, strain FKS1, active compounds read low 1.02 | S. cerevisiae deletion strains, locus YLR357W, strain rsc2, active compounds read low 0.975 | S. cerevisiae deletion strains, locus YLR370C, strain arc18, active compounds read low 0.985 | S. cerevisiae deletion strains, locus YLR371W, strain rom2, active compounds read low 1.01 | S. cerevisiae deletion strains, locus YLR384C, strain iki3, active compounds read low 1.01 | S. cerevisiae deletion strains, locus YLR418C, strain cdc73, active compounds read low 1 | S. cerevisiae deletion strains, locus YML016C, strain PPZ1, active compounds read low 1 | S. cerevisiae deletion strains, locus YML032C, strain rad52, active compounds read low 1 | S. cerevisiae deletion strains, locus YML120C, strain ndi1, active compounds read low 0.996 | S. cerevisiae deletion strains, locus YML124C, strain tub3, active compounds read low 1.01 | S. cerevisiae deletion strains, locus YMR058W, strain fet3, active compounds read low 1.01 | S. cerevisiae deletion strains, locus YMR078C, strain ctf18, active compounds read low 1 | S. cerevisiae deletion strains, locus YMR125W, strain sto1, active compounds read low 0.989 | S. cerevisiae deletion strains, locus YMR129W, active compounds read low 0.989 | S. cerevisiae deletion strains, locus YMR205C, strain PFK2, active compounds read low 1 | S. cerevisiae deletion strains, locus YMR223W, strain ubp8, active compounds read low 1.02 | S. cerevisiae deletion strains, locus YMR231W, strain pep5, active compounds read low 0.999 | S. cerevisiae deletion strains, locus YMR307W, strain GAS1, active compounds read low 0.979 | S. cerevisiae deletion strains, locus YNL067W, strain RPL9B, active compounds read low 0.995 | S. cerevisiae deletion strains, locus YNL071W, strain lat1, active compounds read low 0.998 | S. cerevisiae deletion strains, locus YNL183C, strain NPR1, active compounds read low 0.949 | S. cerevisiae deletion strains, locus YNL209W, strain ssb2, active compounds read low 0.994 | S. cerevisiae deletion strains, locus YNL233W, strain BNI4, active compounds read low 0.994 | S. cerevisiae deletion strains, locus YNL248C, strain rpa49, active compounds read low 0.957 | S. cerevisiae deletion strains, locus YNL250W, strain rad50, active compounds read low 1.01 | S. cerevisiae deletion strains, locus YNL271C, strain bni1, active compounds read low 1.02 | S. cerevisiae deletion strains, locus YNL298W, strain CLA4, active compounds read low 1.01 | S. cerevisiae deletion strains, locus YNL307C, strain MCK1, active compounds read low 1.02 | S. cerevisiae deletion strains, locus YNL322C, strain KRE1 (second series), active compounds read low 0.996 | S. cerevisiae deletion strains, locus YNL322C, strain KRE1, active compounds read low 1.01 | S. cerevisiae deletion strains, locus YNR049C, strain mso1, active compounds read low 1 | S. cerevisiae deletion strains, locus YNR052C, strain pop2, active compounds read low 1.01 | S. cerevisiae deletion strains, locus YOL006C, strain TOP1, active compounds read low 0.987 | S. cerevisiae deletion strains, locus YOL012C, strain htz1 1.52 | S. cerevisiae deletion strains, locus YOL147C, strain pex11, active compounds read low 1.01 | S. cerevisiae deletion strains, locus YOR001W, strain rrp6, active compounds read low 1.01 | S. cerevisiae deletion strains, locus YOR061W, strain CKA2, active compounds read low 1.01 | S. cerevisiae deletion strains, locus YOR069W, strain VPS5, active compounds read low 1 | S. cerevisiae deletion strains, locus YOR070C, strain gyp1, active compounds read low 1.01 | S. cerevisiae deletion strains, locus YOR080W, strain dia2, active compounds read low 1.01 | S. cerevisiae deletion strains, locus YOR083W, strain WHI5, active compounds read low 0.963 | S. cerevisiae deletion strains, locus YOR106W, strain vam3, active compounds read low 0.989 | S. cerevisiae deletion strains, locus YOR136W, strain idh2, active compounds read low 1.01 | S. cerevisiae deletion strains, locus YOR144C, strain elg1, active compounds read low 1.01 | S. cerevisiae deletion strains, locus YOR184W, strain ser1, active compounds read low 1 | S. cerevisiae deletion strains, locus YOR231W, strain MKK1, active compounds read low 0.974 | S. cerevisiae deletion strains, locus YOR265W, strain rbl2, active compounds read low 1.02 | S. cerevisiae deletion strains, locus YOR270C, strain vph1, active compounds read low 0.853 | S. cerevisiae deletion strains, locus YOR290C, strain snf2, active compounds read low 0.972 | S. cerevisiae deletion strains, locus YOR316C, strain cot1, active compounds read low 1.02 | S. cerevisiae deletion strains, locus YPL051W, strain arl3, active compounds read low 0.995 | S. cerevisiae deletion strains, locus YPL078C, strain atp4, active compounds read low 0.98 | S. cerevisiae deletion strains, locus YPL106C, strain sse1, active compounds read low 1 | S. cerevisiae deletion strains, locus YPL240C, strain hsp82, active compounds read low 1.02 | S. cerevisiae deletion strains, locus YPL241C, strain CIN2, active compounds read low 1.01 | S. cerevisiae deletion strains, locus YPL256C, strain CLN2, active compounds read low 0.962 | S. cerevisiae deletion strains, locus YPR119W, strain clb2, active compounds read low 1 | S. cerevisiae deletion strains, locus YPR141C, strain kar3, active compounds read low 1.01 | S. cerevisiae deletion strains, locus YPR163C, strain tif3, active compounds read low 1.01 | S. cerevisiae deletion strains, locus YPR167C, strain met16, active compounds read low 1.01 | S. cerevisiae deletion strains, strain wtn01, active compounds read low 1 | S. cerevisiae strains, strain wild type, active compounds read low 1.01
